# Screening data deposited in PubChem by Sanford-Burnham Center for Chemical Genomics.
# Rows were chosen to be rich in hits. Some 31% of all compounds tested hit in one or more screens of this group.
# CYP2C19 act: increases human CYP2C19 enzyme activity | recombinant CYP2C19, luciferin-H EGE luminescence; stronger effect = higher value; 0 = fully inhibited enzyme, 1 = untreated enzyme | 96,000 tested, under 10 active | activation factor at 5 µM;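 active = activation factor of at least 2 at 5 µM in the primary screen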
# CYP2C19 inh: inhibitors of human CYP2C19; inhibition, % at 5 µM; AID 778; 96,000 compounds, 21% hits; CYP2C19 Supersomes, luciferin-H EGE luminescence, 30 min; P33261;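 active = CYP2C19 inhibition above a set limit at 5 µM in the primary screen, cut at about 50% in these data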
# CYP2C9 inh: inhibitors of human CYP2C9; CYP2C9 Supersomes, luciferin-H conversion, luminescence; P11712; inhibition, % at 5 µM; 96,000 compounds, 20% hits; AID 777;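 active = blocking of liver enzyme CYP2C9 beyond about 50% at 5 µM, limit read from the data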
# Target sequence (P11712 whole entry, looked up): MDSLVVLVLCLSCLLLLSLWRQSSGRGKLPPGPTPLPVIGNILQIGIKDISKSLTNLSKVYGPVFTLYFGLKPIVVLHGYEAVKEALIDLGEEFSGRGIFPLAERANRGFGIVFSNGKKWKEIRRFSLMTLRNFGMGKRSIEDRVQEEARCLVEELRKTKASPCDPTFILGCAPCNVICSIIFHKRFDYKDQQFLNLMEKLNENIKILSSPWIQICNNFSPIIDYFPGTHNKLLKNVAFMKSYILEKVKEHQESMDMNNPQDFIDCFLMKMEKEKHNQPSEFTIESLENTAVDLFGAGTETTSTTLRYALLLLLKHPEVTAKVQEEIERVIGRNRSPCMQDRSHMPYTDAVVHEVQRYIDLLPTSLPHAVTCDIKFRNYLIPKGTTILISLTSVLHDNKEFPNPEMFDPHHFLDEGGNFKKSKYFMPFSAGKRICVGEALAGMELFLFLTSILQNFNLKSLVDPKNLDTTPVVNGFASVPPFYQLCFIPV
# CYP2C9 act: activators of human CYP2C9 | P11712 | activation factor at 5 µM | recombinant CYP2C9, luciferin-H conversion, luminescence; stronger effect = higher value; factor 1 = untreated enzyme, 0 = blocked | AID 1024 | 96,000 compounds, 1.4% hits;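 active = activation factor of 2 or more for CYP2C9 at a 5 µM dose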
# PLAP activator: activates human placental alkaline phosphatase. purified PLAP enzyme, luminescent substrate read-out; stronger effect = higher value. activation fold at 20 µM. P05187. 96,000 compounds, 1.2% hits; in the data active = activation fold above about 2
# Numbers stand for hits; – = inactive.
SMILES,CYP2C19 act,CYP2C19 inh,CYP2C9 inh,CYP2C9 act,PLAP activator
Cc1ccc(CN(CC(=O)N/N=C/c2ccco2)S(=O)(=O)c2ccc(C)cc2)cc1,–,100,90,–,–
CCOc1ccc(CNC(=O)NS(=O)(=O)c2ccc(OC)cc2)cc1,–,–,–,–,–
FC(F)(F)c1cccc(-n2cccc2/C=N/n2cnnc2)c1,–,–,–,–,–
C=CCN1C(=O)C(O)(CC(=O)c2ccc(OC)cc2OC)c2cc(Br)ccc21 (stereo not drawn),–,63,82,–,–
C(=N\n1cnnc1)/c1ccc2c(c1)OCO2,–,–,–,–,–
O=C(c1ccccc1)n1c(=S)nc2ccccn21,–,79,–,–,–
CN1CCN(C(=O)C23CCC(C)(c4nc5ccccc5nc42)C3(C)C)CC1 (stereo not drawn),–,–,–,–,–
Cc1noc(NS(=O)(=O)c2ccc(NC(=O)CSc3nc4ccccc4s3)cc2)c1C,–,–,–,–,–
COC(=O)c1ccccc1NC(=O)CN1CCC(NC(=O)c2ccccc2C)CC1,–,82.4,53.9,–,–
O=c1ccccn1Cc1c(F)cccc1Cl,–,50.5,–,–,–
COc1ccc(S(=O)(=O)N2CC(C(=O)O)Oc3ccc(CC(=O)O)cc32)cc1 (stereo not drawn),–,–,–,–,–
Cc1ccc(NC(=S)NNC(=O)CCn2cc(C)cn2)cc1,–,–,–,–,2.4
CCOC(=O)C(C)Sc1nnc(-c2ccccc2O)n1-c1ccc(C)cc1 (stereo not drawn),–,–,–,–,–
CCn1c(SCC(N)=O)nnc1-c1ccc(OC)c(OC)c1,–,–,–,–,–
CC(C)NC(=O)N1CCOCCOCCN(C(=O)NC(C)C)CCOCCOCC1,–,–,–,–,–
COc1ccccc1NS(=O)(=O)c1ccc(NC(=O)c2nc3nc(C)cc(C(F)F)n3n2)cc1,–,–,61.1,–,–
CCCCn1nnnc1NCc1cccnc1,–,70.3,–,–,–
O=C(COc1ccc(/C=N/NS(=O)(=O)c2ccccc2)cc1)Nc1ccc(F)cc1,–,–,65,–,–
Cc1cc(C(=O)CSc2nc3ccccc3c(=O)[nH]2)c(C)n1C,–,–,–,–,–
Cc1ccc(NC(=O)c2ccccc2N(C)S(C)(=O)=O)cc1C,–,50.3,–,–,–
Cn1c(=O)c2c(ncn2CCN(CCO)Cc2ccccc2)n(C)c1=O,–,–,–,–,–
COc1ccc(Cl)cc1NC(=O)Nn1cnnc1,–,–,–,–,–
O=C1N2c3ccccc3CCc3cccc(c32)C1(O)C(F)(F)F (stereo not drawn),–,51.6,–,–,–
Cc1c(NC(=O)CSc2ccc3c(c2)OCCO3)c(=O)n(-c2ccccc2)n1C,–,–,–,–,–
O=C(OCCN1CCCCC1)c1ccccc1Cl,–,60,–,–,–
SMILES,CYP2C19 act,CYP2C19 inh,CYP2C9 inh,CYP2C9 act,PLAP activator
COc1ccc(NC(=O)C(=O)NCc2ccncc2)c(OC)c1,–,57,70,–,–
O=C(c1ccco1)N1CCN(c2ncnc3c(-c4ccccc4)nsc23)CC1,–,–,–,–,–
C=CCn1c(CSCc2ccc(Cl)cc2)nnc1SCC(=O)NCc1ccccc1,–,87,81,–,–
CC(=O)C1C(=O)C=C(c2ccco2)CC1c1ccccc1 (stereo not drawn),–,–,–,–,–
CCN(C(=O)CCN1C(=O)c2ccccc2C1=O)C1CCCCC1,–,77.5,–,–,–
O=S(=O)(c1ccccc1C(F)(F)F)N1CCC(n2cnc3ccccc32)CC1,–,88,71,–,–
CC(C)(C)c1ccc(C(=O)CC(=O)c2cc(Cl)ccc2O)cc1,–,57,60,–,–
COc1ccc(OC)c(CNc2ccc(F)c(Cl)c2)c1,–,–,58,–,–
CCC1=NN(C(=O)CCc2ccccc2)C(O)(C(F)(F)F)C1 (stereo not drawn),–,67,–,–,–
O=C(/N=C1\NC(=O)C(F)(C(F)(F)F)S1)NC1CCCCC1 (stereo not drawn),–,–,85,–,–
CCOc1cc(/C=C(\C#N)c2[nH]nc(N)c2C#N)ccc1O,–,60.1,–,–,–
Cc1c(NC(=O)CSc2nc3ccccc3n2C)c(=O)n(-c2ccccc2)n1C,–,–,–,2.1,–
CC(C)(C)OC(=O)N[C@@H](Cc1ccccc1)c1nnc(S(=O)(=O)Cc2cccc(F)c2)o1,–,–,60,–,–
CC(=O)C1=C(C)NC(SCC(=O)c2cc(Cl)ccc2Cl)=C(C#N)C1c1ccco1 (stereo not drawn),–,99.5,100.0,–,–
COC(=O)c1ccc(CSc2nnc3sc4ccccc4n23)o1,–,–,–,–,–
O=C(CCN1C(=O)c2ccccc2C1=O)N1CCCCCC1,–,–,–,–,–
COc1cccc(NC(=O)Cn2cc3c(n2)CCCCC3)c1,–,–,–,–,–
O=C(NCc1ccccc1Cl)C1CCCN(S(=O)(=O)c2cccc3nsnc23)C1 (stereo not drawn),–,76.7,50.2,–,–
O=C(Oc1cccc(NC(=O)c2ccccc2Cl)c1)c1ccc([N+](=O)[O-])cc1,–,–,–,–,–
CCc1nc(NCC2CCCN2CC)c2nnn(Cc3ccccc3F)c2n1 (stereo not drawn),–,–,–,–,–
CCOc1cc(NC(=S)NCC2CCCO2)c(OCC)cc1NC(=O)c1ccccc1 (stereo not drawn),–,–,–,–,–
COc1ccc(NC2=CC(=O)CC(c3ccccc3)C2)c(OC)c1 (stereo not drawn),–,61.9,–,–,–
COc1ccc(CC(=O)NC2CCN(CC(=O)Nc3ccc4c(c3)OCCO4)CC2)cc1OC,–,–,–,–,–
CC(OC(=O)CCCc1nc2ccccc2s1)C(N)=O (stereo not drawn),–,–,–,–,–
Cc1ccc(C(=O)CNc2ccc(Br)cc2)cc1,–,75,–,–,–
SMILES,CYP2C19 act,CYP2C19 inh,CYP2C9 inh,CYP2C9 act,PLAP activator
CCOc1ccc(-n2c(SCC(=O)Nc3ccc4c(c3)OCO4)nc3c(c2=O)SCC3)cc1,–,–,59.0,–,–
O=C(NCN1C(=O)C2C3C=CC(C3)C2C1=O)OC1CCCCC1 (stereo not drawn),–,–,–,–,–
CNC(=O)CSc1nnc(COc2ccc(Cl)cc2)n1CCOC,–,–,–,–,–
COc1cc(-c2nnn(CC#N)n2)ccc1OCc1ccccc1,–,96.4,76.5,–,–
Cc1[nH]nc2ncc(C(=O)c3cc(F)ccc3O)cc12,–,58,–,–,–
c1ccc2sc(Cc3nnc4n3CCCCC4)nc2c1,–,–,–,–,–
CCOCC(=O)Nc1c(C(=O)OCC)oc2ccccc12,–,–,–,–,–
